This excerpt belongs to a sample that is enriched for hits.
Tb PYK inh: inhibitors of Trypanosoma brucei pyruvate kinase; Q57TT1; TbPYK enzyme, Kinase-Glo Plus ATP luminescence, 45 min; Potency, µM (series often up to 76.8 µM), for inactives: at the highest dose activity, negative = inhibition, most hits filed as inhibitors; 410,000 tested, 0.12% active; note: potency is the fitted concentration of half-maximal effect; % is set by controls: 0 for no effect and ±100 for the full control effect; nearly all actives have a fitted effect of over 50% in size
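Luminescence from Kinase-Glo Plus, added after a 45-minute room-temperature reaction, served as the end-point read-out. The enzyme and substrate were preincubated with compound before ADP (130 uM final) initiated turnover. Concentration-effect curves came from normalized qHTS data.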
Sm TGR block: S. mansoni TGR enzyme inhibition; Potency, µM (doses to about 114 µM), for inactives: top-dose activity change, negative = inhibition, most hits filed as inhibitors; purified TGR, DTNB reduction, TNB absorbance 405 nm; 360,000 tested, 3% active; note: potency is the fitted concentration of half-maximal effect; % is set by controls: 0 for no effect and ±100 for the full control effect; nearly all actives have a fitted effect of over 60% in size
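Kinetic colorimetric format: TGR-catalysed, NADPH-driven DTNB reduction monitored via TNB absorbance. Enzyme dispensed at 20 nM; compound exposure 15 min at room temperature before reaction start.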
CHX counter: counter-screen for Shiga toxin inhibitors: cycloheximide protein synthesis inhibition; cell reporter, cycloheximide protein synthesis inhibition counterscreen; max response, %; 300,000 tested, 12% active; AID 2314; in the data active = max response mostly above about 13%, no sharp cut-off; inactive = mostly below about 14%; note: read at 38.3 µM for the half of the compounds with a filed dose; 0% is about no effect
Shiga inhibitor: inhibitors of Shiga toxin in Vero cells. 290,000 tested, 9.2% active. inhibition, % at 38.7 µM. Vero cells, Shiga toxin protein synthesis inhibition reporter; in the data active = inhibition mostly above about 28%, no sharp cut-off; inactive = mostly below about 43%; note: 0% is about no effect
Giardia FBPA inh: Giardia lamblia aldolase inhibition; A8B2U2; purified Giardia FBPA; Potency, µM (series often up to 59.6 µM), inactives show at the highest dose activity, negative = inhibition, actives largely listed as inhibitors; 290,000 tested, 0.71% active; AID 2451; note: potency is the fitted concentration of half-maximal effect; % is set by controls: 0 for no effect and ±100 for the full control effect; nearly all actives have a fitted effect of over 55% in size
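40 nM FBPA preincubated 10 min at RT with compound (up to 57.5 uM final), then substrate plus GAPDH/TPI/NAD/arsenate coupling and diaphorase/resazurin added. Fluorescence read after 20 min at RT, 525/598 nm.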
LmPK inh: LmPK (Leishmania mexicana) enzyme inhibition. purified LmPK, Kinase-Glo ATP luminescence, 1 h. Potency, µM (series often up to 57.5 µM), for the others: at the highest dose activity change, negative = inhibition, most hits filed as inhibitors. 290,000 tested, 0.37% active. AID 1721; note: potency is the fitted concentration of half-maximal effect; % is set by controls: 0 for no effect and ±100 for the full control effect
Target sequence (Q27686 whole entry, looked up): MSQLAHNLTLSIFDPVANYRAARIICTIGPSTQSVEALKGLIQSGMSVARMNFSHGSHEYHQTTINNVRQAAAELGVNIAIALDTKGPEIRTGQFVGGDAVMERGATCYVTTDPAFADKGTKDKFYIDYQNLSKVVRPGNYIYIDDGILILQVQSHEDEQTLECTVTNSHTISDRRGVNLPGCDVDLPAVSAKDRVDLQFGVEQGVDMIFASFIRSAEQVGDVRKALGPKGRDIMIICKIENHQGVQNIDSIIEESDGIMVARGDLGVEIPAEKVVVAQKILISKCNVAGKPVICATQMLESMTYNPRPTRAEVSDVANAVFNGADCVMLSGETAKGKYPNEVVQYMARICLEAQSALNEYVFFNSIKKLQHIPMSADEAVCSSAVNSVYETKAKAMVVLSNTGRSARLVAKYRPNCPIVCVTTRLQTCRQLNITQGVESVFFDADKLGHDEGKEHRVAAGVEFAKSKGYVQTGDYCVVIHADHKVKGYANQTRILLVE
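In 50 mM imidazole pH 7.2 with 7 mM MgCl2, LmPK (0.1 nM) turned over PEP (0.5 mM) and ADP (0.1 mM) for 1 h at room temperature. Luciferase read-out of ATP.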
* hit, by the source's call; ? = inconclusive; nt = no result shown; [ ] = another dose, or the depositor's remark. Unless noted, calls come from the whole dose curve; as a rule, active = well fitted curve in the direction sought with a large enough effect; inconclusive = small, poorly fitted or top-dose-only effect, or another doubt; inactive = no such curve, though single readings can be large; an effect the other way counts as inactive or inconclusive.

SMILES	Tb PYK inh	Sm TGR block	CHX counter	Shiga inhibitor	Giardia FBPA inh	LmPK inh
CCOc1cc(N2CCOCC2)c(OCC)cc1NC(=O)c1ccccc1C	2%	1%	-1	-7	-2%	0%
N#Cc1cc2c(nc1SCC1COc3ccccc3O1)CCC2 (configuration not stated)	-6%	-13%	35*	58*	-1%	5%
CC(=O)Nc1cc2nn(-c3ccccc3)nc2cc1Cl	-1%	-11%	26*	64*	0%	-11%
COC(=O)c1ccc(Cn2c(C)c(C(=O)Nc3cccc(Oc4ccccc4)c3)sc2=O)o1	-13%	nt	nt	nt	nt	nt
Cc1ccc(C(=O)CC(C(=O)O)n2cncn2)cc1 (configuration not stated)	-6%	-20%	1	-4	-10%	-1%
Cc1cc2nc(-c3ccccc3)cc(=O)n2[nH]1	-7%	-13%	21	31	?	-1%
Cc1noc(C)c1S(=O)(=O)Nc1ccc(C(=O)Nc2ccc(OC(F)(F)F)cc2)cc1	-10%	-27%	-11	-5	1%	6%
CCOc1ccccc1N(CC(=O)NCCSCc1ccco1)S(=O)(=O)c1ccccc1	0%	40µM*	-1	-7	1%	2%
COc1ccc(CC(=O)N2CCC(c3ccccc3)C2)cc1 (configuration not stated)	0%	nt	23*	56*	0%	0%
Clc1cccc(-c2nnc(-c3ccno3)o2)c1	-8%	9%	24	22	1%	-1%
COc1ccc(-c2nnc3n2N=C(c2c(OC)cccc2OC)CS3)c(OC)c1	nt	nt	12	4	12%	nt
Cn1c(SCc2ccccc2F)nnc1-c1cnccn1	2%	6%	75*	111*	-3%	-5%
O=C(CSc1nc2ccccc2o1)Nc1nc2ccccc2s1	-1%	4%	43*	49*	2%	-9%
COc1cccc(-c2noc(-c3cc(C(C)C)[nH]n3)n2)c1OC	-5%	2%	nt	nt	nt	nt
Cc1ccccc1C(=O)NC(C(=O)Nc1nc2c(s1)CCCC2)C(C)C (configuration not stated)	-1%	-12%	17*	31*	-5%	1%
COc1ccc(-n2nc([N+](=O)[O-])c(=NCc3ccc4c(c3)OCO4)n2O)cc1	-5%	-4%	55*	65*	0%	-4%
Cc1nc(-c2ccc(Cl)cc2)sc1C1(C)CC(c2ccc(F)cc2)=NO1 (configuration not stated)	3%	-30%	25*	47*	-5%	-1%
O=c1c2c3c(sc2nc2sc(C4CC4)nn12)CCCC3	-8%	0%	33*	54	0%	-9%
CCc1ccc2c(Cl)c(C(=O)N/N=C/c3c[nH]c4ccccc34)sc2c1	-2%	14%	22*	30	0%	2%
Cc1ccc(/C=N/n2cnc3sc(C)c(C)c3c2=O)o1	-2%	0%	26*	47	-1%	8%
CCCCn1c(N)c(N(CCOC)C(=O)Cn2c(=O)oc3ccccc32)c(=O)[nH]c1=O	-6%	-4%	nt	nt	nt	nt
COc1ccc(OC)c(NC(=O)N2CCC(CN3CCCCC3)CC2)c1	-8%	-2%	nt	nt	nt	nt
Cc1ccc(-n2nc3c(c2NC(=O)c2ccc4c(c2)OCO4)CS(=O)(=O)C3)cc1C	-18%	0%	-3	-31	nt	-11%
CC1=C(c2ccc(F)cc2)[N+](=O)C(C)(C)N1[O-]	3%	-5%	1	-12	15%	-1%
O=C(/C=C\C=C/c1ccc2c(c1)OCO2)N1CCCCC1	nt	nt	nt	nt	1%[21.7 µM]	nt
SMILES	Tb PYK inh	Sm TGR block	CHX counter	Shiga inhibitor	Giardia FBPA inh	LmPK inh
O=C(NNc1ncnc2ccccc12)c1cccc(Cl)c1	1%	7%	31*	52*	-10%	-2%
CCOC(=O)C1CCN(C(=O)/C=C/c2ccc3c(c2)OCO3)CC1	-5%	-9%	29*	77	4%	3%
O=C(Nc1cccc(-n2cnnn2)c1)c1cccs1	-3%	0%	1	-6	-6%	-2%
CCCNS(=O)(=O)c1ccc(NC(=O)c2cccnc2)cc1	-7%	4%	-4	-2	1%	-2%
CCN1C(=O)/C(=C2\C=Cc3ccccc3N2CC)OC1=S	7%	nt	nt	nt	nt	nt
Nc1nc(SCc2ccc(Br)cc2)n[nH]1	4%	0%	27*	53*	5%	-12%
O=C(NNC(=O)c1cccc2ccccc12)c1ccc2c(c1)OCO2	-1%	1%	24*	50*	2%	2%
Cc1cccc(NC2=CC(c3cccc(Br)c3)N(c3cccc(C)c3)C2=O)c1 (configuration not stated)	0%	?	nt	nt	nt	nt
COc1ccc(-n2ncc3c2ncn2nc(Cc4ccccc4)nc32)cc1	0%	12%	nt	nt	nt	nt
CCNC(=O)C/C(C)=N/NC(=O)C(=O)Nc1ccc(CC)cc1	1%	-30%	26*	37	5%	0%
CCOc1ccc(NC(=O)CN(C)C(=O)c2ccncc2)cc1OCC	-1%	25µM*	-3	-13	nt	-11%
CC(=O)N1CCN(S(=O)(=O)c2cccc(C(=O)N(C)Cc3ccc(C)o3)c2)CC1	-19%	40µM*	nt	nt	nt	nt
O=C(CSc1ncc(-c2ccc(Cl)cc2)[nH]1)Nc1ccccc1F	2%	5%	nt	nt	nt	nt
CCCCC(C)/C=C(C)/C=C(\C)C(=O)NC1=CC(O)(/C=C/C=C/C=C/C(=O)NC2=C(O)CCC2=O)C2OC2C1=O (configuration not stated)	nt	nt	-6	-4	-8%	nt
CCN(C(=O)Cn1c(=O)n(CCCS(=O)(=O)C2CCCCC2)c(=O)c2ccccc21)c1cccc(C)c1	-2%	3%	nt	nt	nt	nt
Cc1cccc(/C(N)=N/OC(=O)C23CC4CC(CC(C4)C2)C3)c1	-14%	0%	42*	84*	-2%	1%
COc1ccccc1C(=O)Oc1ccc(C(C)C)cc1	-4%	-23%	35*	84*	-2%	-4%
O=C(Nc1nc(-c2ccc(Cl)cc2)cs1)c1cccnc1	-21%	-19%	-3	-23	-2%	1%
CN(C)C(CNC(=O)C1CCN(C(=O)/C=C/c2ccccc2)CC1)c1ccccc1 (configuration not stated)	2%	-26%	38*	59*	-1%	-9%
COc1ccc(CCNC(=O)CSc2nc3[nH]ncc3c(=O)n2-c2ccc(C)c(Cl)c2)cc1OC	3%	18%	41*	96*	-2%	14%

Screening results from PubChem.
